# aSyn 5UTR act: Activators working through SNCA 5'UTR binding (MLPCN). hit rate 7.1% among 300,000. activity score, % (tested at 7.5 µM), hits read low. alpha-synuclein 5'UTR reporter, activators screen; in the data active = activity score below about -60%
# An asterisk follows results filed as active. The list is a sample of the results.
SMILES,aSyn 5UTR act
COc1ccc2[nH]c(C(=O)Nc3ccc(C)c(F)c3)cc2c1,-115*
O=C(O)C(=O)/C(=C\c1ccc([N+](=O)[O-])cc1)c1ccc2ccccc2n1,-88*
COc1ccc(-c2cc(C(=O)Nc3ccc(C)cc3)no2)cc1,-71*
Cc1nc2nc(-c3ccccc3)[nH]n2c(=O)c1C,-119*
CCC1C(=O)n2nc(-c3ccccc3)cc2N=C1C (stereo not drawn),-143*
Cc1ccc(-c2nc(-c3nccc4ccccc34)oc2-c2ccccc2)cc1,-137*
Cc1ccc(-c2nnc(SCC(=O)N3CCCC3)o2)cc1C,-83*
COc1n[nH]c(C(=O)Nc2nc3ccccc3s2)c1[N+](=O)[O-],-79*
COc1ccc(C2N=C(c3ccccc3)NO2)cc1OC (stereo not drawn),-142*
Cc1ccc(COc2cccc(/C=N/NC(=O)c3nnn(-c4nonc4N)c3C)c2)cc1,-152*
Fc1cccc2sc(N3CCCCC3)nc12,-116*
Cc1ccc(/C=N/NC(=S)N2CCOCC2)cc1,-85*
CC1CCN(c2nc(/C=C/c3ccccc3)nc3ccccc23)CC1,-87*
CC1=Nc2cc(C(=O)NCCCOC(C)C)ccc2Sc2ccc(C)cc21,77
COC(=O)c1cnn(-c2nc(-c3ccccc3)cs2)c1N,-171*
N#Cc1c(NC(=O)c2cccnc2)sc2c1CCC2,-150*
O=C(NN1CCCCC1)c1cccc(COc2ccc(Cl)cc2)c1,-167*
COc1ccc(Nc2nc3ccccc3s2)cc1,-159*
COc1ccc(C(=O)COC(=O)c2ccc(N(C)C)cc2)cc1,-64*
COc1ccc(S(=O)(=O)N2Cc3ccccc3CC2C(=O)Nc2nccs2)cc1OC (stereo not drawn),-149*
COc1ccc2c(C)cc(SCC(=O)Nc3nsc(-c4ccc(C)cc4)n3)nc2c1,-82*
COc1cc(Cl)ccc1OCc1cc(C(=O)NC(C)Cc2cccnc2)no1 (stereo not drawn),-97*
Cc1ccnc(Nc2nc(-c3ccc(O)cc3O)cs2)c1,-136*
CSc1ccccc1OCc1cc(C(=O)N(C)Cc2cnccn2)no1,-97*
Cc1ccc2nc(-c3ccc(NC(=O)C(C)Sc4nncs4)cc3)sc2c1 (stereo not drawn),61
SMILES,aSyn 5UTR act
CCOc1cccc2sc(N(CCCN(C)C)C(=O)c3ccc(S(=O)(=O)N4CCc5ccccc5C4)cc3)nc12,58
O=C(COc1ccc2ccccc2c1)NC1CC1,-128*
O=C1Nc2ccccc2/C1=C/c1cnc(-c2ccccc2)[nH]1,-78*
CCOC(=O)Cc1csc(NC(=O)c2ccc(Cl)s2)n1,-119*
Cc1nc(C#N)c(N/N=C/c2c(F)cccc2Cl)o1,-62*
Clc1cccc(/C=N/N2CCN(Cc3ccccc3)CC2)c1,-91*
O=C(NCc1csc(-c2ccccc2)n1)c1cc(F)cc2c1OCOC2,-113*
CN(c1ccc(OCC(=O)Nc2nc(-c3ccccc3)cs2)cc1)S(=O)(=O)c1ccc(F)cc1,-88*
O=C(NCCSc1ccccc1)c1ccccc1Cl,-82*
CC(=O)c1cccc(NC(=S)Nc2cccc3ccccc23)c1,-80*
COc1ccc(C(=O)c2cc3cccc(OC)c3o2)cc1,-161*
O=C(Nc1ccc2[nH]ncc2c1)c1ccc(F)cc1,-90*
CC(=O)c1ccc(NC(=O)c2ccc3snnc3c2)cc1,-119*
CCN(CC)c1ccc(/C=C2\SC(=O)N(C(C)C)C2=O)o1,-103*
COc1ccc(C)c2sc(=NC(=O)c3ccccc3)n(C)c12,-266*
Fc1cccc(CSc2ccc(-c3ccco3)nn2)c1,-176*
COc1ccc(-c2c3c(nc4sc(C(=O)Nc5ccccc5)c(N)c24)CCC3)cc1,-128*
Cc1ccccc1-c1nnc(-c2cccs2)o1,-116*
Cc1ccc(-n2nc3cc(C)c(NC(=S)NC(=O)/C=C/c4ccco4)cc3n2)cc1,-257*
CC(CC(=O)c1cccs1)CC(=O)c1cccs1,-144*
COc1ccc(/C=N\Nc2ccccn2)c(OC)c1,-155*
c1ccc(OCCCc2nc(-c3ccccn3)no2)cc1,-85*
CC(=O)c1cccc(NC(=O)/C=C/c2ccc([N+](=O)[O-])s2)c1,-326*
CN(C)CC/C=C1\c2ccc(F)cc2Sc2cc(F)c(Cl)cc21,103
CCC(=O)Nc1cc(C(=O)OCC(=O)c2ccccc2)ccc1C,-88*
SMILES,aSyn 5UTR act
CC(=Nc1ccccc1O)c1sc2ccccc2c1O,-93*
Clc1ccc(CO/N=C2\CCCc3nonc32)cc1,-70*
CC(=O)c1ccc(NCC2COc3ccccc3O2)c([N+](=O)[O-])c1 (stereo not drawn),-179*
Cc1ccc(-c2cc(N)n(-c3ccc(F)cc3)n2)cc1,-147*
CCOc1ccc(CNc2ccc3c(c2)ncn3C(C)(C)C)cc1,-84*
CC(C)(C)c1ccc(/C=C/C(=O)N2CCOCC2)cc1,-147*
Cc1ccc2nc(NC(=O)c3ccc(Cl)s3)sc2c1,-133*
Cc1c(C(=O)NC(=S)NCC(C)C)oc2ccccc12,-191*
Cc1nc2nc(-c3cccs3)[nH]c2cc1Br,-149*
Cc1c(-c2ccccc2)[n+](=O)c(-c2ccc(Br)cc2)c(C)n1[O-],-102*
Clc1cccc(/C(Cc2nc3ccccc3[nH]2)=N\Nc2ccccc2)c1,-64*
CCn1c(SCC(=O)Nc2ccc(-c3nc4ccc(C)cc4s3)cc2)nnc1-c1ccccc1,-175*
COc1cc(SC)ccc1C(=O)Nc1ccccc1C#N,-192*
Cn1c(SCc2ccccc2F)nnc1-c1cnccn1,-187*
